Inconclusive results are not listed. Entries that show only a call come without a potency. Calls of active or inactive are those of the source. Unless noted, calls follow the shape of the dose curve; as a rule, active = well fitted curve in the direction sought with a large enough effect; inconclusive = small, poorly fitted or top-dose-only effect, or another doubt; inactive = no such curve, though single readings can be large; an effect the other way counts as inactive or inconclusive.
Legend:
[1] = target: Nuclear receptor subfamily 1 group I member 3 (Homo sapiens) (UniProt Q14994); test: Primary qHTS for antagonist of constitutive androstane receptor (CAR) against the NCATS DSHEA and TCM libraries (AID 1794836);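 also: HepG2 cells stably expressing hCAR with CYP2B6 luciferase reporter stimulated by CITCO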
Chain of Nuclear receptor subfamily 1 group I member 3 (Homo sapiens) (Q14994 whole entry, looked up): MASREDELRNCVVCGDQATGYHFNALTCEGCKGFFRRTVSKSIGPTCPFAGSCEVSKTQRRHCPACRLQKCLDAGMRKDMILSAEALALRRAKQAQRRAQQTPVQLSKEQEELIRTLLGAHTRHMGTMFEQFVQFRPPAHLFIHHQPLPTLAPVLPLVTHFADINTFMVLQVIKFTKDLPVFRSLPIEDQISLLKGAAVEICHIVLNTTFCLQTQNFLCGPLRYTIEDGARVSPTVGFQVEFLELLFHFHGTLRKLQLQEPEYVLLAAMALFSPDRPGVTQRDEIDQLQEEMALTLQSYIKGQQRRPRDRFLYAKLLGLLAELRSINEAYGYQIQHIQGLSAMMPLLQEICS
Method in brief: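 Antagonist mode: CAR reporter luminescence (ONE-Glo) in HepG2-CYP2B6-hCAR cells stimulated with 48 uM CITCO (final) over 24 h at 37 C, compounds titrated; viability read first by CellTiter-Fluor fluorescence.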

[2] = Viability counterscreen for agonist of constitutive androstane receptor (CAR) against the NCATS DSHEA and TCM libraries (AID 1794838)
Method in brief: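 Multiplexed counterscreen: after 24 h compound exposure with 0.75 uM PK11195, HepG2-CYP2B6-hCAR viability was quantified fluorimetrically (CellTiter-Fluor, 405/540 nm) prior to the ONE-Glo luciferase read.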

[3] = target: Nuclear receptor subfamily 1 group I member 3 (Homo sapiens) (UniProt Q14994); test: Primary qHTS for agonist of constitutive androstane receptor (CAR) against the NCATS DSHEA and TCM libraries (AID 1794839); conditions: Potency: CAR antagonist co-added at 0.75 µM unless noted;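 also: HepG2 cells expressing human CAR with a CYP2B6 reporter plus PK11195 antagonist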
Method in brief: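 Concentration–response screen in HepG2-CYP2B6-hCAR cells under 0.75 µM PK11195; 24 h exposure; luminescent reporter signal with multiplexed fluorescent viability.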

[4] = HepG2 viability counterscreen (readout 2: ATP content) against the NCATS DSHEA and TCM libraries (AID 1794840)
Method in brief: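 After HepG2 cells attach for ~4 h, substances are added and incubated ~24 h at 37C, 5% CO2. GF-AFC fluorescence then CellTiter-Glo luminescence give protease and ATP readouts.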

[5] = target: Cytochrome P450 3A4 (Homo sapiens) (UniProt P08684); test: qHTS for inhibitors of CYP3A4 against the NCATS DSHEA and TCM libraries (AID 1919971);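 also: inhibition lowers luminescence from luciferin made by CYP3A4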
Chain of Cytochrome P450 3A4 (Homo sapiens) (P08684 whole entry, looked up): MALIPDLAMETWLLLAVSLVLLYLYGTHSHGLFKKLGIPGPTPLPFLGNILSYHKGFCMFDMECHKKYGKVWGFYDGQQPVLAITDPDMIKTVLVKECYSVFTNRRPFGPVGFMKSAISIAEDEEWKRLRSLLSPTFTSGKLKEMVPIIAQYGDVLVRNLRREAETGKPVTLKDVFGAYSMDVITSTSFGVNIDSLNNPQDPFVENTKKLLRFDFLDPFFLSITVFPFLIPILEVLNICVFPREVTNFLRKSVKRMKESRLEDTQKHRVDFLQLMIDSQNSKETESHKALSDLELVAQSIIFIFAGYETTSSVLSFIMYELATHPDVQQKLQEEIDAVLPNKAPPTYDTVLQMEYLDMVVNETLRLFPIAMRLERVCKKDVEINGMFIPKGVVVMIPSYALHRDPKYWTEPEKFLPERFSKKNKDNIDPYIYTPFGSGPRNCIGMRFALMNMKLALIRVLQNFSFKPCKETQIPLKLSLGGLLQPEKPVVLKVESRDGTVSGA
Method in brief: (§1)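 Luminescent P450-Glo readout. Enzyme plus pro-luciferin substrate in manufacturer buffer (typically 100 mM KPO4); 15 min RT preincubation; 1x NADPH regenerating system, 30-45 min RT in the dark; detection reagent 30 min.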

[6] = target: Cytochrome P450 2D6 (Homo sapiens) (UniProt P10635); test: qHTS for inhibitors of CYP2D6 against the NCATS DSHEA and TCM libraries (AID 1919972)
Chain of Cytochrome P450 2D6 (Homo sapiens) (P10635 whole entry, looked up): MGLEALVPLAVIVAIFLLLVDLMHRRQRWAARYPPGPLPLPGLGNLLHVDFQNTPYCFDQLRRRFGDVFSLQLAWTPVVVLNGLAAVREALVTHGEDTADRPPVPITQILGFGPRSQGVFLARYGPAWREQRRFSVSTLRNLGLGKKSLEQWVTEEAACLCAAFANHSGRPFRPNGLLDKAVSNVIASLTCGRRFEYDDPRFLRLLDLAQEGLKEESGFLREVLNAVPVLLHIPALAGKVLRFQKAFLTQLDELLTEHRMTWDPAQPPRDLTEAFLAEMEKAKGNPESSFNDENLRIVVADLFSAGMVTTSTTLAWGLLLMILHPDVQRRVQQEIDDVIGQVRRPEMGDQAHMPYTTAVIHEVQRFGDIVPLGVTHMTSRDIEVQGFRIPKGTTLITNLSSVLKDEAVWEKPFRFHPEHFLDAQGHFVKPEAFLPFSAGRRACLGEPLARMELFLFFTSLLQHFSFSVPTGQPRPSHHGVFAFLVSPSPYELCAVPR
Method in brief: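 Steps: enzyme plus luciferin substrate dispensed; test substances pinned; 15 min RT; 1x NADPH regenerating solution added, 30–45 min RT protected from light; detection reagent, 30 min RT; luminescence measured. Minus-enzyme wells as background.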

[7] = target: Cytochrome P450 2C9 (Homo sapiens) (UniProt P11712); test: qHTS for inhibitors of CYP2C9 against the NCATS DSHEA and TCM libraries (AID 1919973); also: potency is read from the fitted curve at half-maximal effect
Chain of Cytochrome P450 2C9 (Homo sapiens) (P11712 whole entry, looked up): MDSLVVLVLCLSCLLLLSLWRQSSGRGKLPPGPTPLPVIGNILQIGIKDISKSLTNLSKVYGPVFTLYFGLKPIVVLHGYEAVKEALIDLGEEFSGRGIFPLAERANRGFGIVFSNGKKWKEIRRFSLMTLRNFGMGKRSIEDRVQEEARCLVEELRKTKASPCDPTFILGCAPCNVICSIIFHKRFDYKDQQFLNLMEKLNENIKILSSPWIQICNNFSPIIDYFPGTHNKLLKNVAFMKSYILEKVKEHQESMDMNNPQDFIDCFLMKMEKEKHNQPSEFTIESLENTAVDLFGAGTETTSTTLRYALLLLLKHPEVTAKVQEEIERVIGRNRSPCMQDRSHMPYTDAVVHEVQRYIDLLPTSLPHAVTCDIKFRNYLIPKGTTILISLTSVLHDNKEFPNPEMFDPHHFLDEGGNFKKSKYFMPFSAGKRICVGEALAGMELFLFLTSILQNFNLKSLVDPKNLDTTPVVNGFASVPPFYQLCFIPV
Method in brief: as §1

[8] = target: Cytochrome P450 1A2 (Homo sapiens) (UniProt P05177); test: qHTS for inhibitors of CYPIA2 against the NCATS DSHEA and TCM libraries (AID 1919976); also: potency is read from the fitted curve at half-maximal effect
Chain of Cytochrome P450 1A2 (Homo sapiens) (P05177 whole entry, looked up): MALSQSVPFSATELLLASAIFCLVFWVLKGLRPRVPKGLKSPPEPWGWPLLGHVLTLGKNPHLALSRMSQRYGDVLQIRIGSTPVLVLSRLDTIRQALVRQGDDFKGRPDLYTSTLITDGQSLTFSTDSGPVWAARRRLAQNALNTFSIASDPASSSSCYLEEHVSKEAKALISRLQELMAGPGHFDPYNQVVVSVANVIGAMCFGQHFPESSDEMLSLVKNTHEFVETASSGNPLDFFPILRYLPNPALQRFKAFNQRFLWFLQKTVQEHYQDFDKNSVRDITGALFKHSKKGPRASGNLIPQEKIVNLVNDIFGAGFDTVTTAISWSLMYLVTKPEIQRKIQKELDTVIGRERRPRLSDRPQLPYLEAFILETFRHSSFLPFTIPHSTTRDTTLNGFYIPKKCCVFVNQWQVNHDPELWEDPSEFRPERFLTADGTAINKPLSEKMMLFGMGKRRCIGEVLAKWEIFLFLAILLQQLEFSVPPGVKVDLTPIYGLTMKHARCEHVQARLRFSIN
Method in brief: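 Human CYP1A2 with its pro-luciferin substrate in supplier buffer (typically 100 mM KPO4) was pre-incubated with compounds 15 min at RT. Reaction was started with 1x NADPH regeneration solution and run 30-45 min at RT in the dark, then luminescence was read after P450-Glo detection reagent (30 min RT).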

[9] = KB-8-5-11 P-gp reporter qHTS against the NCATS DSHEA and TCM libraries (AID 1919977)
Method in brief: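 Viability of drug-resistant KB-8-5-11 cells is measured by CellTiter-Glo luminescence following roughly 72 h treatment at 37C. Substances were titrated, with bortezomib as intraplate control.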

[10] = qHTS Counterscreen for compound interference against the NCATS DSHEA and TCM libraries (AID 1919978); conditions: firefly luciferase detection reagent interference, luminescence;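 also: compounds preincubated with 1 µM D-luciferin or buffer before detection reagent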
Method in brief: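 Interference check: test samples were incubated with D-luciferin (final 1 uM) or buffer only for 15 min, room temperature, in a qHTS titration up to 39.8 uM, then developed with detection reagent and read by luminescence.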

[11] = Dual reporter qHTS for agonist of Pregnane X Receptor (hPXR) against the NCATS DSHEA and TCM libraries: Fluorescence readout (AID 1920058)
Method in brief: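 hPXR-Luc HepG2 cells (2000/well) in phenol red-free medium with charcoal-stripped FBS attached for 5 h, then were exposed to compounds for about 24 h at 37 °C. Viability was read by CellTiter-Fluor fluorescence (Ex/Em 405/540 nm) after 1 h.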

[12] = target: Nuclear receptor subfamily 1 group I member 2 (Homo sapiens) (UniProt O75469); test: Dual reporter qHTS for agonist of Pregnane X Receptor (hPXR) against the NCATS DSHEA and TCM libraries: Luminescence readout (AID 1920059)
Chain of Nuclear receptor subfamily 1 group I member 2 (Homo sapiens) (O75469 whole entry, looked up): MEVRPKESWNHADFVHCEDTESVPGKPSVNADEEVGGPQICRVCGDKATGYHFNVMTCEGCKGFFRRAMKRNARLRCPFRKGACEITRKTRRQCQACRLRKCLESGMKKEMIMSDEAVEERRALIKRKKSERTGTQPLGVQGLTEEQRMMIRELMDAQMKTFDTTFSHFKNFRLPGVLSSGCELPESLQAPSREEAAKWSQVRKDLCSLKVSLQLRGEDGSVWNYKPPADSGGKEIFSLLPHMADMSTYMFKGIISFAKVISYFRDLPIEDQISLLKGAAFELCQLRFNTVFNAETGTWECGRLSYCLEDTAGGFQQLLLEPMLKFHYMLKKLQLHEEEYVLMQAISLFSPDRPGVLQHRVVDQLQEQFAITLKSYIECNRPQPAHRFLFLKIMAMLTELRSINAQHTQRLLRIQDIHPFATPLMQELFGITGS
Method in brief: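 Luminescent PXR reporter read (ONE-Glo) after a CellTiter-Fluor viability read, following 24 h, 37C treatment of HepG2 cells stably carrying hPXR-Luc.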

[13] = Dual reporter qHTS for antagonist of Pregnane X Receptor (hPXR) against the NCATS DSHEA and TCM libraries: Fluorescence Readout (AID 1920061)
Method in brief: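 hPXR-Luc HepG2 cells exposed 24 h at 37 C to compounds with 2 uM rifampicin in antagonist mode; luciferase luminescence measured by ONE-Glo, with CellTiter-Fluor viability read beforehand.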

[14] = NCATS anti-infectives library activity on HEK293 viability as a counter-qHTS vs the C. elegans viability qHTS (AID 1745854)
Method in brief: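 HEK293 cells, 1500 per well, exposed 24 hr at 37C in 5% CO2 to compounds in a 1:5 titration, up to 41.7 uM final. Viability read as CellTiter-Glo luminescence after 10 min at room temperature.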

[15] = target: Catechol O-methyltransferase (Homo sapiens) (UniProt P21964); test: Confirmatory Screen for Target Class Profiling of Small Molecule Inhibitors of Methyltransferases (AID 1745852; calls by dose curve); conditions: MTase-Glo luminescence, SAH detection, recombinant enzyme; measured here: COMT max response; stronger effect = lower value
Chain of Catechol O-methyltransferase (Homo sapiens) (P21964 whole entry, looked up): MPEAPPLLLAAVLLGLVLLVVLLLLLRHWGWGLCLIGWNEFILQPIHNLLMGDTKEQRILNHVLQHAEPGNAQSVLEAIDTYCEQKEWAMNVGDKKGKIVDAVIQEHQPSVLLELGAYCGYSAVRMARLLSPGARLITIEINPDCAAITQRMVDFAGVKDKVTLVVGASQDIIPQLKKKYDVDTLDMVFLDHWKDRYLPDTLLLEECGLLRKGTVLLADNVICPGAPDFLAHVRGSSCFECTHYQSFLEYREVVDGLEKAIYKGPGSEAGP

[16] = target: Guanidinoacetate N-methyltransferase (Homo sapiens) (UniProt Q14353); test: as above; conditions: MTase-Glo luminescence, SAH detection, recombinant enzyme; activity change, negative = inhibition: at 85.7 µM (top of the series) unless noted
[17] = target: Nicotinamide N-methyltransferase (Homo sapiens) (UniProt P40261); test: as above; conditions: MTase-Glo luminescence, SAH detection, recombinant enzyme; measured here: NNMT max response; stronger effect = lower value
Chain of Nicotinamide N-methyltransferase (Homo sapiens) (P40261 whole entry, looked up): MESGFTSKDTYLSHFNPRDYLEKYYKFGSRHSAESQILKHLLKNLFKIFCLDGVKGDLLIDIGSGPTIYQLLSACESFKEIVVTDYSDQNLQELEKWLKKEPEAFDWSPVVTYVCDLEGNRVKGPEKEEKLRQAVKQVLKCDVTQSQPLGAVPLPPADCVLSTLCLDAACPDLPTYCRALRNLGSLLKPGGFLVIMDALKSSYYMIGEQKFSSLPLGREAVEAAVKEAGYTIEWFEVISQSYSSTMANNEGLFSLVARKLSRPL

[18] = target: Phenylethanolamine N-methyltransferase (Homo sapiens) (UniProt P11086); test: as above; conditions: MTase-Glo luminescence, SAH detection, recombinant enzyme; measured here: PNMT max response; stronger effect = lower value
Chain of Phenylethanolamine N-methyltransferase (Homo sapiens) (P11086 whole entry, looked up): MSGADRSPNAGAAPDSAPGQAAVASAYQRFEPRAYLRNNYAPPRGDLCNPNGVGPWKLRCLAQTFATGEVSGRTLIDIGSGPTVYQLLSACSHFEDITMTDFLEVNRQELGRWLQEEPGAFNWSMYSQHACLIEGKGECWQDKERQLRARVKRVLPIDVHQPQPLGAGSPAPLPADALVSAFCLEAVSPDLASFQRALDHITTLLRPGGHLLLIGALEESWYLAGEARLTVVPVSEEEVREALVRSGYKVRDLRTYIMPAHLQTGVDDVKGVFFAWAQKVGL

For `CCCCCCCCCCCCCCCCCCCC(=O)O`, the Potency [1] was “inactive”, the outcome [2] was “inactive” and the Potency [3] was “inactive”. The outcome [4] was “inactive”, the Potency [5] was “inactive” and the Potency [6] was “inactive”. For the same compound, the Potency [7] was 15.8 µM (active), the Potency [8] was 22.4 µM (active) and the Potency [9] was “inactive”. The max response [10] was 0.104% (inactive), the outcome [11] was “inactive” and the Potency [12] was “inactive”. The outcome [13] was “inactive”.
For `C[C@@H](COc1ccc(Oc2ccccc2)cc1)Oc1ccccn1`, the Potency [14] was “inactive”.
Work on `COc1ccc(-c2cc([C@H]3CN4CC[C@H]3C[C@@H]4CN)nc(C)n2)cc1OC` yielded an activity [15] of 2.55%, an activity change, negative = inhibition [16] of 1.77% and an activity [17] of -94.2%. The activity [18] was 2.63%.
With `C=C1C[C@@]23CC[C@H]4[C@@](C)(CCC[C@@]4(C)C(=O)O[C@@H]4O[C@H](CO)[C@@H](O)[C@H](O)[C@H]4O[C@@H]4O[C@H](CO)[C@@H](O)[C@H](O)[C@H]4O)[C@@H]2CC[C@]1(O[C@@H]1O[C@H](CO)[C@@H](O)[C@H](O)[C@H]1O[C@@H]1O[C@H](CO)[C@@H](O)[C@H](O)[C@H]1O)C3` the Potency [1] was “inactive” and the Potency [9] was “inactive”.
With `CC(C)=CCC[C@](C)(O)[C@H]1CC[C@@]2(C)[C@H]1[C@@H](O)CC1[C@@]3(C)CC[C@@H](O[C@@H]4O[C@H](CO)[C@@H](O)[C@H](O)[C@H]4O)C(C)(C)C3CC[C@]12C` (stereo not given in full) the Potency [14] was “inactive”.
In the case of `Cc1ccc(O)c(O)c1`, the Potency [1] is reported as “inactive”.
Work on `[Cl][Pt].[NH2-].[NH2-].c1ccncc1` yielded an activity [15] of -4.9%, an activity change, negative = inhibition [16] of 3.42% [at 57.3 µM] and an activity [17] of -8.73%. It also gave an activity [18] of 0.0118%.
In the case of `COc1ccc(-c2cc3c(cn2)CN(C)CCN3)cn1`, the activity [15] is reported as 1.58%, the activity change, negative = inhibition [16] is reported as -1.54% [at 114 µM] and the activity [17] is reported as -5.95%. The activity [18] was -1.09%.

From PubChem BioAssay (NCATS)
